Data taken from the supplement of paper PMC8728848.
This is one part of a sample in which the strongest signals are shown more often than they occur.

Columns and labels:
Test in all cases: glycan array binding signal (z-score within array); higher = stronger binding
Details in all cases: glycan notation: IUPAC condensed, linker removed
[1] = target: Gal(b1-4)GlcNAc(b1-3)Gal(b1-4)[Fuc(a1-3)]GlcNAc(b1-3)Gal(b1-4)[Fuc(a1-3)]GlcNAc
Summary of the method: (§1)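 From the Consortium for Functional Glycomics database, 3228 arrays were curated, keeping only those whose protein sequence was available. Binding is given as a within-array Z-score averaged across arrays sharing a protein sequence and across linkers. Negative Z-scores can be read as non-binding.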

[2] = target: Gal(b1-4)GlcNAc(b1-3)[Fuc(a1-3)GlcNAc(b1-6)]Gal(b1-4)Glc
Summary of the method: as §1

Gal3S(b1-4)GlcNAc = target: Gal3S(b1-4)GlcNAc
Summary of the method: as §1

[3] = target: GalNAc(a1-3)GalNAc(b1-3)Gal(a1-4)Gal(b1-4)Glc
Summary of the method: as §1

[4] = target: GalNAc(b1-3)Gal(a1-4)Gal(b1-4)GlcNAc
Summary of the method: as §1

[5] = target: GlcNAc(b1-2)Man(a1-3)[GlcNAc(b1-4)][GlcNAc(b1-2)Man(a1-6)]Man(b1-4)GlcNAc(b1-4)[Fuc(a1-6)]GlcNAc
Summary of the method: as §1

[6] = target: GlcNAc(b1-2)[GlcNAc(b1-4)]Man(a1-3)[GlcNAc(b1-4)][GlcNAc(b1-2)Man(a1-6)]Man(b1-4)GlcNAc(b1-4)GlcNAc
Summary of the method: as §1

[7] = target: GlcNAc(b1-3)Gal(b1-4)GlcNAc(b1-3)[GlcNAc(b1-3)Gal(b1-4)GlcNAc(b1-3)]GalNAc
Summary of the method: as §1

GlcNAc(b1-3)GalNAc = target: GlcNAc(b1-3)GalNAc
Summary of the method: as §1

[8] = target: GlcNAc(b1-4)GlcNAc(b1-4)GlcNAc(b1-4)GlcNAc(b1-4)GlcNAc
Summary of the method: as §1

Man(a1-3)[Man(a1-6)]Man = target: Man(a1-3)[Man(a1-6)]Man
Summary of the method: as §1

Neu5Ac(a2-3)Gal = target: Neu5Ac(a2-3)Gal
Summary of the method: as §1

[9] = target: Neu5Ac(a2-3)Gal(b1-3)GalNAc(b1-3)Gal(a1-4)Gal(b1-4)Glc
Summary of the method: as §1

[10] = target: Neu5Ac(a2-3)Gal(b1-3)GlcNAc(b1-2)Man(a1-3)[GlcNAc(b1-4)][Neu5Ac(a2-3)Gal(b1-3)GlcNAc(b1-2)Man(a1-6)]Man(b1-4)GlcNAc(b1-4)GlcNAc
Summary of the method: as §1

[11] = target: Neu5Ac(a2-3)Gal(b1-3)[Fuc(a1-4)]GlcNAc
Summary of the method: as §1

[12] = target: Neu5Ac(a2-3)Gal(b1-4)GlcNAc(b1-3)Gal(b1-4)GlcNAc
Summary of the method: as §1

[13] = target: Neu5Ac(a2-3)Gal(b1-4)GlcNAc(b1-3)Gal(b1-4)GlcNAc(b1-3)Gal(b1-4)GlcNAc
Summary of the method: as §1

[14] = target: Neu5Ac(a2-3)Gal(b1-4)GlcNAc(b1-3)Gal(b1-4)GlcNAc(b1-3)GalNAc
Summary of the method: as §1

[15] = target: Neu5Ac(a2-3)Gal(b1-4)[Fuc(a1-3)]GlcNAc(b1-6)[Neu5Ac(a2-3)Gal(b1-3)]GalNAc
Summary of the method: as §1

Neu5Ac(a2-6)Gal(b1-4)Glc = target: Neu5Ac(a2-6)Gal(b1-4)Glc
Summary of the method: as §1

[16] = target: Neu5Ac(a2-6)Gal(b1-4)GlcNAc(b1-2)Man(a1-3)[GlcNAc(b1-4)][Neu5Ac(a2-6)Gal(b1-4)GlcNAc(b1-2)Man(a1-6)]Man(b1-4)GlcNAc(b1-4)GlcNAc
Summary of the method: as §1

[17] = target: Neu5Ac(a2-6)Gal(b1-4)GlcNAc(b1-2)Man(a1-3)[Man(a1-6)]Man(b1-4)GlcNAc(b1-4)GlcNAc
Summary of the method: as §1

[18] = target: Neu5Ac(a2-6)Gal(b1-4)GlcNAc(b1-6)[Gal(b1-3)]GalNAc
Summary of the method: as §1

[19] = target: Neu5Ac(a2-8)Neu5Ac(a2-3)Gal(b1-3)GalNAc(b1-4)[Neu5Ac(a2-3)]Gal(b1-4)Glc
Summary of the method: as §1

[20] = target: Neu5Ac(a2-8)Neu5Ac(a2-3)Gal(b1-4)GlcNAc
Summary of the method: as §1

[21] = target: Neu5Gc(a2-3)Gal(b1-4)GlcNAc
Summary of the method: as §1

[22] = target: Neu5Gc(a2-3)Gal(b1-4)GlcNAc(b1-3)Gal(b1-4)GlcNAc(b1-2)Man(a1-3)[Neu5Gc(a2-3)Gal(b1-4)GlcNAc(b1-3)Gal(b1-4)GlcNAc(b1-2)Man(a1-6)]Man(b1-4)GlcNAc(b1-4)GlcNAc
Summary of the method: as §1

[23] = target: Neu5Gc(b2-6)Gal(b1-4)GlcNAc
Summary of the method: as §1

B1: PX9961V-pdi-562-26-562 (Parabacteroides distasonis) (protein)
chain: EIFSEITTDNYYQNSNNIYAALVNNYAKAFSTGWSDARYFLQEVTADQLMIPTRGKHGYNGGEYVRLHEHKWTVEENFVYNGWAAPFQGIALCNNTLSDFENLDFSTFKLTEETKNEYIAELRALRVWNYMFLIDFFRHVPIVTDIEEVKAQSTPLEVFNFMESELLAILPDLPKNRGVSRFDQAGVASILVRLYLNAEKWIGISKYDECEQMAQAILDGKYGEYSIDPDYRGPFRSGINGYRSKENIMEFAIKKNYFEASWLYNMWMHYQDRYSLDNDWQGWNGGNLAPSRDLYGNLYQDKLGMPFEKFPDGDIRKKAFRVISNDGDYEGFFLMGTQYKFDYEKGYGFTDEVITGTEEYNGKPLVYVDQVGRFSEGETGLAKGSHVIYGEENTGYRLIKFPWLPQSKDLFQMNSIPEIRLAEIYYSLAECKYRSGDKIGAARLLDVVRKRYYKAEDWSKFSYESNISKLTDDEFVDELGREFIGERHRRIDLIRWNRFSEGAWWDKTPDATNQDVFPIPYRALNANPLLKQTTAGF
Q: B1 was tested. Which “glycan array binding signal (z-score)” value [1] did it give?
A: -0.412

Q: And the “glycan array binding signal (z-score)” value [2]?
A: -0.429

Q: And the “glycan array binding signal (z-score)” value (Gal3S(b1-4)GlcNAc)?
A: -0.447

Q: What about the “glycan array binding signal (z-score)” value [3] of the same binder?
A: -0.432

Q: What about the “glycan array binding signal (z-score)” value [4] of the same binder?
A: -0.339

Q: And the “glycan array binding signal (z-score)” value [5]?
A: -0.145

Q: And the “glycan array binding signal (z-score)” value [6]?
A: -0.324

Q: What about the “glycan array binding signal (z-score)” value [7] of the same binder?
A: -0.471

Q: What about the “glycan array binding signal (z-score)” value (GlcNAc(b1-3)GalNAc) of the same binder?
A: -0.21

Q: And the “glycan array binding signal (z-score)” value [8]?
A: 0.049

Q: What about the “glycan array binding signal (z-score)” value (Man(a1-3)[Man(a1-6)]Man) of the same binder?
A: -0.443

Q: What about the “glycan array binding signal (z-score)” value (Neu5Ac(a2-3)Gal) of the same binder?
A: -0.711

Q: What about the “glycan array binding signal (z-score)” value [9] of the same binder?
A: -0.516

Q: And the “glycan array binding signal (z-score)” value [10]?
A: 0.213

Q: And the “glycan array binding signal (z-score)” value [11]?
A: -0.598

Q: What about the “glycan array binding signal (z-score)” value [12] of the same binder?
A: -0.53

Q: And the “glycan array binding signal (z-score)” value [13]?
A: -0.516

Q: What about the “glycan array binding signal (z-score)” value [14] of the same binder?
A: -0.319

Q: What about the “glycan array binding signal (z-score)” value [15] of the same binder?
A: 2.66

Q: And the “glycan array binding signal (z-score)” value (Neu5Ac(a2-6)Gal(b1-4)Glc)?
A: -0.644

Q: What about the “glycan array binding signal (z-score)” value [16] of the same binder?
A: -0.373

Q: What about the “glycan array binding signal (z-score)” value [17] of the same binder?
A: -0.231

Q: And the “glycan array binding signal (z-score)” value [18]?
A: -0.27

Q: And the “glycan array binding signal (z-score)” value [19]?
A: -0.606

Q: And the “glycan array binding signal (z-score)” value [20]?
A: -0.574

Q: What about the “glycan array binding signal (z-score)” value [21] of the same binder?
A: 0.017

Q: What about the “glycan array binding signal (z-score)” value [22] of the same binder?
A: -0.054

Q: And the “glycan array binding signal (z-score)” value [23]?
A: -0.322
